Among the test systems are PKMYT1; PKN1; PKN2; PLK1; PLK2; PLK3; PLK4; PRKCD; PRKCE; PRKCH; PRKCI; PRKCQ; PRKD1; PRKD2; PRKD3; PRKG1; PRKG2; PRKX.
Common to all, as to conditions: concentration: 1 μM, replicates: in singlicate; n = 1
The test system of a further assay is T1, PKAC-beta.
T1 construct: gene PRKACB

The next assay has as its system T2, PRKR.
T2 construct: gene EIF2AK2

Here are results for eleven compounds from PMC5540273 (PLoS ONE, 2017).
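Also: KINOMEscan kinase panel screen.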

As to `COc1cc2ncnc(Nc3cccc(Br)c3)c2cc1OC.Cl` [GI230329], the “%Inh” value with PKAC-beta was 0%; in the assay on PKMYT1 it was 0%; in the assay on PKN1, 0%; in the assay on PKN2, 0%; in the assay on PLK1, 2%; with PLK2, 0%. In addition, the “%Inh” value was found to be 0% in the assay on PLK3; 0% in the assay with PLK4; 3% in the assay on PRKCD; 11% in the assay on PRKCE; 0% with PRKCH; 15% in the assay with PRKCI. The “%Inh” value in the assay on PRKCQ stood at 4%; in the assay on PRKD1, 0%; in the assay with PRKD2 it was 6%; in the assay with PRKD3, 0%; in the assay on PRKG1 it was 9%; with PRKG2 it was 1%. In addition, the “%Inh” value in the assay on PRKR was determined as 0%; in the assay with PRKX it was 6%.

Turning to `Cc1ccc(NC(=O)Nc2ccccc2)cc1-c1ccc(C(=O)Nc2ccncc2)cc1` [GSK1398471], the “%Inh” value with PKAC-beta is reported as 0%; in the assay on PKMYT1, 28%; in the assay on PKN1 it was 0%; with PKN2, 2%; with PLK1, 2%; in the assay with PLK2 it was 0%. The “%Inh” value with PLK3 is 0%; with PLK4, 1%; in the assay on PRKCD, 0%; in the assay on PRKCE it was 0%; with PRKCH, 11%; with PRKCI, 22%. Also, the “%Inh” value with PRKCQ is reported as 8%; with PRKD1, 20%; in the assay on PRKD2 it was 15%; with PRKD3, 3%; with PRKG1 it was 0%; with PRKG2 it was 0%. In addition, the “%Inh” value with PRKR is 0%; with PRKX it was 14%.

Regarding `Fc1ccc(-c2nc3n(c2-c2ccncc2)CCS3)cc1` [GI98581], the “%Inh” value in the assay with PKAC-beta was 23%; in the assay with PKMYT1, 10%; with PKN1, 0%; in the assay on PKN2, 0%; in the assay with PLK1, 0%; in the assay on PLK2 it was 0%. For the same compound, the “%Inh” value is 0% in the assay on PLK3; 0% in the assay with PLK4; 1% in the assay with PRKCD; 0% in the assay with PRKCE; 2% in the assay with PRKCH; 1% in the assay with PRKCI. Moreover, the “%Inh” value is 21% in the assay on PRKCQ; 0% in the assay with PRKD1; 6% in the assay with PRKD2; 20% with PRKD3; 39% with PRKG1; 0% in the assay with PRKG2. Also, the “%Inh” value with PRKR is recorded as 0%; with PRKX, 15%.

For the compound `O=c1cc(N2CCOCC2)nc2n(Cc3ccccc3F)ccn12` [GSK2297428], the “%Inh” value with PKAC-beta is 0%; with PKMYT1, 0%; in the assay with PKN1 it was 7%; with PKN2, 0%; in the assay with PLK1, 13%; in the assay with PLK2, 0%. Besides, the “%Inh” value amounted to 0% in the assay on PLK3; 8% with PLK4; 0% in the assay on PRKCD; 1% with PRKCE; 18% with PRKCH; 1% in the assay with PRKCI. For the same compound, the “%Inh” value in the assay with PRKCQ, in the assay on PRKD1, with PRKD2, with PRKD3, in the assay with PRKG1 and with PRKG2 was 0% throughout. Besides, the “%Inh” value in the assay with PRKR and with PRKX was 0% each time.

Consider `Cc1ccc(NC(=O)c2ccc(Cl)cc2)cc1-c1ccc(C(=O)Nc2ccncc2)cc1` [GSK1398467], for which the “%Inh” value stood at 0% in the assay with PKAC-beta; 2% in the assay on PKMYT1; 2% with PKN1; 0% with PKN2; 0% with PLK1; 0% in the assay on PLK2. Moreover, the “%Inh” value is listed as 0% in the assay with PLK3; 0% with PLK4; 3% in the assay with PRKCD; 15% with PRKCE; 5% with PRKCH; 5% with PRKCI. Besides, the “%Inh” value with PRKCQ turned out to be 0%; with PRKD1 it was 0%; with PRKD2, 0%; in the assay with PRKD3, 9%; in the assay with PRKG1, 0%; with PRKG2, 0%. The “%Inh” value in the assay on PRKR was determined as 4%; with PRKX, 23%.

With `CN1c2ccc(-c3ccc(C(N)=O)cc3)cc2-c2[nH]ncc2S1(=O)=O`, the “%Inh” value in the assay on PKAC-beta came out at 0%; in the assay on PKMYT1 it was 0%; in the assay on PKN1, 0%; with PKN2, 0%; with PLK1 it was 4%; in the assay with PLK2, 3%. The “%Inh” value was determined as 13% in the assay on PLK3; 0% in the assay on PLK4; 3% with PRKCD; 12% in the assay on PRKCE; 0% in the assay with PRKCH; 4% with PRKCI. In addition, the “%Inh” value came to 5% in the assay with PRKCQ; 17% with PRKD1; 80% in the assay with PRKD2; 0% with PRKD3; 0% in the assay on PRKG1; 2% in the assay on PRKG2. The “%Inh” value is listed as 6% in the assay with PRKR and 0% in the assay on PRKX.

Turning to `COc1ccc(Nc2nccc(N3CCC(NC(=O)c4cc5ccccc5s4)C3)n2)cc1` (stereo not shown) [GSK1379738], the “%Inh” value in the assay with PKAC-beta amounted to 0%; with PKMYT1 it was 3%; in the assay with PKN1, 23%; in the assay on PKN2, 0%; in the assay on PLK1, 11%; in the assay on PLK2, 0%. Besides, the “%Inh” value turned out to be 0% in the assay on PLK3; 3% with PLK4; 0% in the assay on PRKCD; 17% in the assay on PRKCE; 0% in the assay with PRKCH; 15% with PRKCI. In addition, the “%Inh” value with PRKCQ turned out to be 7%; in the assay with PRKD1 it was 0%; in the assay on PRKD2, 12%; in the assay on PRKD3, 100%; in the assay on PRKG1, 0%; with PRKG2, 0%. The “%Inh” value with PRKR turned out to be 0%; with PRKX it was 12%.

For `COc1cccc(CNC(=O)NC2CCN(c3ccnc(Nc4ccc(F)cc4)n3)C2)c1` (stereo not shown) [GSK1379723], the “%Inh” value in the assay with PKAC-beta came to 0%; in the assay on PKMYT1, 2%; with PKN1, 4%; in the assay with PKN2, 0%; with PLK1 it was 0%; in the assay on PLK2 it was 0%. Also, the “%Inh” value with PLK3 was determined as 0%; in the assay with PLK4 it was 0%; in the assay on PRKCD, 0%; in the assay on PRKCE, 9%; with PRKCH it was 2%; in the assay on PRKCI it was 10%. For the same compound, the “%Inh” value in the assay on PRKCQ stood at 0%; with PRKD1, 0%; in the assay with PRKD2, 0%; in the assay on PRKD3, 14%; in the assay with PRKG1, 0%; with PRKG2 it was 0%. Further, the “%Inh” value in the assay with PRKR was 0%; with PRKX, 6%.

As to `Fc1ccc(-c2nc[nH]c2-c2ccncc2)cc1` [SB-217360], the “%Inh” value was 0% in the assay on PKAC-beta; 9% in the assay on PKMYT1; 0% with PKN1; 0% in the assay with PKN2; 9% in the assay on PLK1; 21% in the assay on PLK2. Further, the “%Inh” value in the assay on PLK3 was 36%; in the assay with PLK4, 4%; in the assay on PRKCD it was 8%; in the assay with PRKCE, 0%; in the assay with PRKCH, 0%; in the assay with PRKCI, 0%. For the same compound, the “%Inh” value turned out to be 0% in the assay on PRKCQ; 0% with PRKD1; 0% in the assay on PRKD2; 0% in the assay on PRKD3; 18% with PRKG1; 0% in the assay on PRKG2. Besides, the “%Inh” value in the assay with PRKR and in the assay with PRKX was 0% each time.

As for `COC(=O)C(Cc1ccccc1)NC(=O)NC1CCN(c2ccnc(Nc3ccc(F)cc3)n2)C1` (stereo not shown) [GSK1379714], the “%Inh” value is on record as 0% with PKAC-beta; 0% in the assay with PKMYT1; 41% in the assay on PKN1; 0% in the assay on PKN2; 6% with PLK1; 0% in the assay with PLK2. The “%Inh” value is 0% with PLK3; 12% with PLK4; 1% in the assay with PRKCD; 20% with PRKCE; 10% with PRKCH; 22% with PRKCI. The “%Inh” value amounted to 0% with PRKCQ; 0% with PRKD1; 0% with PRKD2; 100% in the assay with PRKD3; 0% with PRKG1; 8% with PRKG2. In addition, the “%Inh” value with PRKR is 6%; in the assay on PRKX, 0%.

Take `CC[C@@H]1CO[C@H](C(=O)Nc2ccccc2)CN1c1cc(-c2ccc3c(N)n[nH]c3c2)nc(NC)n1` [GSK2376236]: the “%Inh” value with PKAC-beta is on record as 73%; in the assay on PKMYT1, 0%; in the assay with PKN1 it was 85%; in the assay with PKN2, 0%; with PLK1, 0%; in the assay on PLK2, 0%. The “%Inh” value in the assay on PLK3 was found to be 0%; in the assay on PLK4, 0%; in the assay with PRKCD, 0%; in the assay on PRKCE, 3%; with PRKCH, 6%; in the assay with PRKCI it was 39%. The “%Inh” value with PRKCQ stood at 24%; with PRKD1, 0%; with PRKD2, 12%; with PRKD3 it was 3%; in the assay with PRKG1, 13%; in the assay with PRKG2, 84%. Further, the “%Inh” value in the assay with PRKR was found to be 12%; in the assay with PRKX it was 95%.
